Screens deposited in PubChem by National Center for Advancing Translational Sciences (NCATS).
Marburg entry inh: qHTS for inhibitors of binding or entry into cells for Marburg Virus | Marburg virus pseudotyped entry inhibition, cell reporter | Potency, µM (doses to about 37.8 µM), for the others: top-dose activity change, negative = inhibition, hits mostly inhibitors | 300,000 compounds, 1.8% hits | AID 540276, 2011; calls by dose curve; tested in HEK293 cells; further: potency means the concentration at half of the fitted maximal effect
FMDV antiviral: High Throughput Screening for Foot and Mouth Disease Virus Antivirals | AID 1159524, 2015 | 410,000 compounds, 1.2% hits | Potency, µM (top dose mostly 57.9 µM), for inactives: at the highest dose activity change, negative = inhibition, most hits filed as inhibitors | FMDV antiviral cell-based qHTS; calls by dose curve; tested in HEK293T cells; further: read-out not given here; potency means the concentration at half of the fitted maximal effect; nearly all actives have a fitted effect of over 45% in size
Lassa entry inh: qHTS for Inhibitors of binding or entry into cells for Lassa Virus | Lassa virus pseudotype entry inhibition, cell reporter | Potency, µM (series often up to 37.9 µM), for the others: at the top dose activity change, negative = inhibition, usual class: inhibitors | 300,000 compounds, 1.2% hits | AID 540256, 2011; calls by dose curve; tested in HEK293 cells; further: potency means the concentration at half of the fitted maximal effect; nearly all actives have a fitted effect of over 50% in size
HCMV antiviral: qHTS Assay for inhibitors of the human cytomegalovirus (HCMV) | AID 1259415, 2018 | activity change, negative = inhibition, % at 57.5 µM | HFF cells, HCMV-luciferase reporter, 72 h; hits give low values | 410,000 compounds, 4.5% hits; in the data active means activity change below about -60%; inconclusive means no clear call, values can overlap the other calls; inactive means above about -39%
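Steps: HFFs plated, 16 h 37C; compounds added; HCMV-luciferase added to MOI 1 PFU/cell; 72 h 37C; OneGlo reagent, 5 min room temperature; luminescence read, normalized to controls.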
Vaccinia mCherry: qHTS for Stage-Specific Inhibitors of Vaccinia Orthopoxvirus: mCherry Reporter Primary qHTS; Potency, µM (titrated, usually from 36.5 µM), for inactives: at the top dose activity change, negative = inhibition, most hits filed as inhibitors; Vaccinia virus mCherry reporter infection, fluorescence; 310,000 compounds, 0.63% hits; calls by dose curve; tested in A549 cells; further: potency means the concentration at half of the fitted maximal effect; nearly all actives have a fitted effect of over 35% in size
VACV Venus inh: qHTS for Stage-Specific Inhibitors of Vaccinia Orthopoxvirus: Venus Reporter Primary qHTS; Vaccinia virus Venus reporter expression, fluorescence; Potency, µM (series often up to 36.5 µM), inactives show at the highest dose activity change, negative = inhibition, most hits filed as inhibitors; 330,000 compounds, 0.46% hits; AID 720580, 2013; calls by dose curve; tested in A549 cells; further: potency means the concentration at half of the fitted maximal effect; nearly all actives have a fitted effect of over 30% in size
Starred values were filed as active, the others as inactive; i = inactive; ? = inconclusive; . = not tested or not shown; ! = repeats disagree; [ ] = another dose, or the depositor's remark. The list is not random: actives were taken first. Their share in the collection is about 6.5%. On the % scale 0 is the no-effect control and ±100 the full control effect.

SMILES	Marburg entry inh	FMDV antiviral	Lassa entry inh	HCMV antiviral	Vaccinia mCherry	VACV Venus inh
O=C(NNC(=S)Nc1ccc(C(=O)O)c(O)c1)c1ccncc1	?	12.6µM*	-25.0%[46.1 µM]	0.0	?	-0.3%
CCN1C(=NCCCCO)N[C@@H](CCc2ccccc2)[C@H](C(=O)OC)[C@H]1C	9.2%[14.2 µM]	.	?	.	.	.
Cc1ccc(N2CN=c3s/c(=C/c4cccnc4)c(=O)n3C2)cc1	-20.5%[46.1 µM]	.	.	.	.	.
COc1ccc(Sc2ccc(-c3nc4cnccn4c3NC3CCCCC3)cc2OC)cc1	.	?	.	3.5	?	11.2µM*
CC(C)(C)c1nnc(NC(=O)C2CCN(C(=O)c3ccccc3)CC2)s1	.	.	.	.	-20.2%	-21.3%
CC(=O)C[C@H]1c2cc(F)cc(F)c2S(=O)(=O)N1C1CCN(Cc2ccccc2)CC1	.	.	.	.	-9.3%	-10.9%
S=C(SCc1c(Cl)cccc1Cl)N1CCSCC1	.	.	.	86.9	.	.
CC1(C)[C@H]2CC[C@]1(C)[C@H](NC(=O)CCN1CCCCC1)C2	-18.7%	.	.	.	.	.
COc1ccccc1CN1CCC(CNC(=O)c2cnn(-c3ccc(Cl)cc3)c2C2CCN(C(=O)OC(C)(C)C)CC2)CC1	.	0.0%	?	-107.5*	?	-22.6%
CCOC(=O)C1=C[C@@H](C(C)(C)C)N(S(=O)(=O)c2ccc([N+](=O)[O-])cc2)[C@H]1c1ccccc1	.	?	.	-74.6*	i	-5.5%
Cc1ccc(Cl)cc1NC(=O)CCCN1C(=O)CCn2nc(-c3cn(C)c4ccccc34)cc21	.	-20.6%	?	-2.6	-17.9%	-9.2%
Cc1ccc(-c2c[n+]3c(n2-c2ccccc2)CCC3)cc1	?	?	?	-95.8*	-16.3%	-24.8%
O=C(NCCOCCn1c(=O)oc2ccccc21)Nc1ccc(Cl)cc1	-7.0%[46.1 µM]	-22.9%	-19.2%[46.1 µM]	1.7	24.8%	13.0%
N#CC1=C(SCC(=O)c2ccc(Br)cc2)NC2=C(C(=O)CCC2)C1c1ccco1 (stereo unspecified)	8.91µM*	?	?	-25.5	?	?
COc1ccc(-n2c(=O)c(-c3ccc(Cl)cc3)nc3cnc(N(C)C)nc32)cc1	.	-11.2%	.	.	.	.
COc1c(-c2coc3cc4c(cc3c2=O)CC(OC(C)=O)C(C)(C)O4)ccc2c1C=CC(C)(C)O2 (stereo unspecified)	.	?	.	.	-4.1%	-3.4%
CN(C)C(=O)c1ccc(-c2nc(NCc3cccnc3)c3ccccc3n2)cc1	.	72.3%	.	.	-19.3%	-18.9%
CC(C)C[C@H]1CNC(=S)N1C[C@H]1CCCN1C[C@H](CC(C)C)N1C[C@H](Cc2ccc(O)cc2)N(CCc2ccccc2)C1=S	.	?	.	-94.9*	3.7%	-22.0%
CSc1cc(-c2ccccc2)n(Cc2c(Cl)cccc2Cl)c(=O)c1C#N	0.1%[46.1 µM]	-24.9%	?	-38.9	.	-17.8%
COc1cc(C(=O)Nc2nc(-c3cccs3)cs2)cc(OC)c1OC	18.3µM*	.	10.3µM*	41.4	?	-29.1%
CCCCC(=O)OCc1nc(N)nc(Nc2ccccc2C)n1	-24.6%	0.0%	?	0.0	-0.8%	-18.5%
C=CCNCCCCOc1ccc(OCc2ccccc2)cc1	.	28.6%	.	-68.7*	.	.
CCN(CC)CCNC(=O)CCc1c(C)nc2c(c(C)nn2-c2ccc(C)c(C)c2)c1C	.	-17.4%	.	-98.0*	.	.
Cc1ccccc1Cn1c(C)c(C(=O)N(C)Cc2ccc(F)cc2)sc1=O	.	-16.7%	.	-60.2*	35.1%	1.0%
CCC(C)(C)n1nnnc1C(c1cc2cc(C)cc(C)c2[nH]c1=O)N1CCCC1 (stereo unspecified)	?	17.8%	3.8%	-5.2	.	.
COc1cccc(CNC(=O)c2cc(-c3cccc(OC)c3)n[nH]2)c1	.	40.6%	-1.3%[46.1 µM]	29.4	-7.9%	-3.1%
O=S(=O)(c1ccc(N=C2NN=C(c3cc(F)ccc3F)CS2)cc1)N1CCOCC1	5.01µM*	-28.7%	12.6µM*	-98.8*	?	-22.0%
